Records with an inconclusive call do not appear. Entries that show only a call come without a potency. A number with no mark means an inactive call. Calls of active or inactive are those of the source. Calls follow the shape of the dose curve; as a rule, active = well fitted curve in the direction sought with a large enough effect; inconclusive = small, poorly fitted or top-dose-only effect, or another doubt; inactive = no such curve, though single readings can be large; an effect the other way counts as inactive or inconclusive.
Legend:
[1] = target: Rap guanine nucleotide exchange factor 3 (Homo sapiens) (UniProt O95398); assay: Confirmatory qHTS for antagonist of cAMP-regulated guanine nucleotide exchange factor 3 (EPAC1) (AID 1645880); also: nearly all actives have a fitted effect of over 55% in size; also: potency is read from the fitted curve at half-maximal effect
Procedure, shortened: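 Nucleotide exchange uses 100 nM EPAC1, 250 nM RAP1B-BODIPY-GDP and 50 uM GDP, with compounds in a concentration-titration series. After 5 min at room temperature, fluorescence (480 nm ex/540 nm em) is read every 5 min for 30 min. Data are normalized to control ATA and DMSO.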

[2] = target: Rap guanine nucleotide exchange factor 3 (Homo sapiens) (UniProt O95398); assay: Confirmatory qHTS for agonist of cAMP-regulated guanine nucleotide exchange factor 3 (EPAC1) (AID 1645881);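 also: EPAC1 catalysed release of BODIPY-GDP from Rap1B seen as fluorescence loss; nearly all actives have a fitted effect of over 75% in size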
[3] = target: Rap guanine nucleotide exchange factor 4 (Homo sapiens) (UniProt Q8WZA2); assay: Confirmatory qHTS for agonist of cAMP-regulated guanine nucleotide exchange factor 4 (EPAC2) (AID 1645884);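 also: nucleotide exchange releases bodipy-GDP from Rap1 and this lowers its fluorescence; nearly all actives have a fitted effect of over 65% in size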
[4] = target: Rap guanine nucleotide exchange factor 4 (Homo sapiens) (UniProt Q8WZA2); assay: Confirmatory qHTS for antagonist of cAMP-regulated guanine nucleotide exchange factor 4 (EPAC2) (AID 1645885); also: nearly all actives have a fitted effect of over 25% in size; also: potency is read from the fitted curve at half-maximal effect
[5] = target: Rap guanine nucleotide exchange factor 3 (Homo sapiens) (UniProt O95398); assay: Counterscreen qHTS for antagonist of cAMP-regulated guanine nucleotide exchange factor 3 (EPAC1) (AID 1645888); also: potency is read from the fitted curve at half-maximal effect;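 as to activity change, negative = inhibition: fluorescence loss as bound BODIPY-GDP is released from Rap1B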
Procedure, shortened: (§1)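 Rap1B-BODIPY-GDP 250 nM + GDP 50 uM; cpds 7-pt, final 9.74 nM–152 uM (activator mode) or from 7.32 nM upwards (inhibitor mode); RT; FI 480/540 nm at 5 and 30 min, then ± cAMP, reread.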

[6] = target: Rap guanine nucleotide exchange factor 3 (Homo sapiens) (UniProt O95398); assay: Counterscreen qHTS for agonist of cAMP-regulated guanine nucleotide exchange factor 3 (EPAC1) (AID 1645889); also: nearly all actives have a fitted effect of over 40% in size; also: potency is read from the fitted curve at half-maximal effect
Procedure, shortened: as §1

Rap guanine nucleotide exchange factor 3 (Homo sapiens), sequence (O95398 whole entry, looked up): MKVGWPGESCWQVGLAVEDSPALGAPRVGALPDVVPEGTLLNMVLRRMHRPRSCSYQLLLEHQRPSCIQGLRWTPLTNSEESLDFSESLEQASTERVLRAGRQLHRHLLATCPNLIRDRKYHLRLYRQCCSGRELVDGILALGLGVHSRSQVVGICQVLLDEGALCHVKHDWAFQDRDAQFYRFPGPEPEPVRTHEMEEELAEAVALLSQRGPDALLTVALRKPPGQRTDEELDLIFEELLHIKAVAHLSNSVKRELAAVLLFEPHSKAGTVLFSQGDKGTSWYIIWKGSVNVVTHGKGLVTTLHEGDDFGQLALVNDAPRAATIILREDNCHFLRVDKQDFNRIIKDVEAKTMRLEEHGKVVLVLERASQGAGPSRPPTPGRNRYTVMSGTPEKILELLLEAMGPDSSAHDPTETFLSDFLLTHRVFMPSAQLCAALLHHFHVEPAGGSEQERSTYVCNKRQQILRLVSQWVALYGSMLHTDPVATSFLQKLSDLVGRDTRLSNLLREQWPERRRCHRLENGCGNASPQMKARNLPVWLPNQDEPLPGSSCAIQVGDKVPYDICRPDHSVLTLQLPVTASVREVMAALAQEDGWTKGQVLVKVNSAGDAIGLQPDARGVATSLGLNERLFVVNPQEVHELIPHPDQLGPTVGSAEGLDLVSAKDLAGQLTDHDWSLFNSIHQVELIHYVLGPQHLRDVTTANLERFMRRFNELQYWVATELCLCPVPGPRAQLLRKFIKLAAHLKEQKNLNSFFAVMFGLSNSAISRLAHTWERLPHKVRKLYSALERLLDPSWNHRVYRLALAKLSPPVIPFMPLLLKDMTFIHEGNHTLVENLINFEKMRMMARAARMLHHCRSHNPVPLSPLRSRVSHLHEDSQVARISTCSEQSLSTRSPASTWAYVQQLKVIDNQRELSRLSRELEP
Rap guanine nucleotide exchange factor 4 (Homo sapiens), sequence (Q8WZA2 whole entry, looked up): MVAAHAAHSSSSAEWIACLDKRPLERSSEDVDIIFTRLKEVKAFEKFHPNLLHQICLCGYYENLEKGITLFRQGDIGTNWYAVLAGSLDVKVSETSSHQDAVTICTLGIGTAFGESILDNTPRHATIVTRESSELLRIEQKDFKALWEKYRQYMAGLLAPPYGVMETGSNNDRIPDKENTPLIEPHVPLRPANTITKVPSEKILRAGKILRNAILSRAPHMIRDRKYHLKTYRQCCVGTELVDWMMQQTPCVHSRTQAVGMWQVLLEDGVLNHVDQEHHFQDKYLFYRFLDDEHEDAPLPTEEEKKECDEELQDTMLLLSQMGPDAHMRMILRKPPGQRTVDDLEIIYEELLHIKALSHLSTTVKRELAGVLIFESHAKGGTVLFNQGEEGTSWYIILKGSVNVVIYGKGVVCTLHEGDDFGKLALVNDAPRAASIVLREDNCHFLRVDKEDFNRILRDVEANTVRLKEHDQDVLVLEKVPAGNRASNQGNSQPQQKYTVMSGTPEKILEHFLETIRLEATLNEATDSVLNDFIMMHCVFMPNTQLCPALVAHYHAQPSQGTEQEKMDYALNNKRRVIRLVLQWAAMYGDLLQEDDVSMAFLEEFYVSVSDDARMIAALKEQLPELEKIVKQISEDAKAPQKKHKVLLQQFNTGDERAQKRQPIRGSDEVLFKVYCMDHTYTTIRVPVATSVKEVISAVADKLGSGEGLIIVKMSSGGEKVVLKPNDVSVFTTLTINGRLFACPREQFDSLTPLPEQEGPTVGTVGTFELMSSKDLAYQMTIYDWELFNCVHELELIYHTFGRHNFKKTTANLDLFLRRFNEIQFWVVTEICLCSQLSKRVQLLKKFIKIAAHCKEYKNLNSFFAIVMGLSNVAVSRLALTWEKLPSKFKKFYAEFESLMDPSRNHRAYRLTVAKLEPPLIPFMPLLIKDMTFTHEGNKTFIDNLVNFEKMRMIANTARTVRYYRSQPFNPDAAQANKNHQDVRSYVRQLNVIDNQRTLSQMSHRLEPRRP

SMILES | Potency [1] | Potency [2] | Potency [3] | Potency [4] | Potency [5] | Potency [6] | activation [3] | activity change, negative = inhibition [5] | activation [6] | outcome [4]
CC(=O)N1CCN(C(=O)COc2ccc(Br)cc2)CC1 | inactive | inactive | inactive | inactive | inactive | inactive | – | – | – | –
O=C(NCCCn1ccnc1)c1cc(-c2cccnc2)nc2ccc(Br)cc12 | inactive | inactive | inactive | inactive | inactive | inactive | – | – | – | –
Clc1c(Cl)c(Cl)c2n[nH]nc2c1Cl | 75.7 µM (active) | inactive | inactive | 19 µM (active) | inactive | inactive | – | – | – | –
CC(OC(=O)CCN1C(=O)C2CC=CCC2C1=O)C(=O)Nc1cccc(C#N)c1 (centres undefined) | inactive | inactive | – | inactive | – | – | 3.57% [at 17.1 µM, percent relative to cAMP agonist control] | -8.99% [at 30.8 µM] | 3.18% [at 30.8 µM] | –
Cc1cccc(NC(=O)c2c(NC(=O)C(F)(F)F)sc3c2CCCCC3)c1 | 42.6 µM (active) | inactive | inactive | inactive | inactive | inactive | – | – | – | –
CC(/C=C1\SC(=S)N(C(C(=O)O)C(C)C)C1=O)=C\c1ccccc1 (centres undefined) | 47.8 µM (active) | inactive | inactive | inactive | inactive | inactive | – | – | – | –
O=C(NCCOc1ccccc1-c1ccccc1)c1ccco1 | inactive | inactive | – | inactive | – | – | 6.96% [at 17.1 µM, percent relative to cAMP agonist control] | -5.39% [at 30.8 µM] | 12.2% [at 30.8 µM] | –
Nc1ncnc2nc(Sc3ccc(Cl)cc3)[nH]c12 | inactive | inactive | inactive | inactive | inactive | inactive | – | – | – | –
O=C(COC(=O)c1ccc(O)cc1O)Nc1nnc(-c2ccccc2)o1 | inactive | inactive | inactive | 84.9 µM (active) | inactive | inactive | – | – | – | –
CN(Cc1ccccc1N1CCCC1)C(=O)c1cc2ccccc2o1 | inactive | inactive | – | inactive | – | – | 4.19% [at 17.1 µM, percent relative to cAMP agonist control] | -10.5% [at 30.8 µM] | 17.8% [at 30.8 µM] | –
C/C=C/C(=O)N1c2ccc(C)cc2C(C)=CC1(C)C | inactive | inactive | inactive | inactive | inactive | inactive | – | – | – | –
CCOC(=O)N1CCN(S(=O)(=O)c2cc(-c3nn4c(C)nnc4c4ccccc34)ccc2C)CC1 | inactive | inactive | inactive | inactive | inactive | inactive | – | – | – | –
COc1ccccc1CNC(=O)CCCn1nc(C)c2c(C)n(-c3ccc(C)cc3)nc2c1=O | inactive | inactive | inactive | – | inactive | inactive | – | – | – | inactive [at 12.7 µM]
COc1ccccc1NC(=O)COC(=O)c1ccc([N+](=O)[O-])s1 | 21.3 µM (active) | inactive | inactive | inactive | inactive | inactive | – | – | – | –
CCN(CC)S(=O)(=O)c1cc(NC(=O)Cn2ncc(Cl)c(Cl)c2=O)ccc1C | 39.8 µM (active) | inactive | – | inactive | – | – | -11.9% [at 17.1 µM, percent relative to cAMP agonist control] | -2.1% [at 30.8 µM] | 5.37% [at 30.8 µM] | –
CC(=O)Oc1c(Sc2ccccc2[N+](=O)[O-])c(C)nn1C(C)(C)C | 42.6 µM (active) | inactive | inactive | inactive | inactive | inactive | – | – | – | –
CC1(C)CC(=O)C2=C(C1)c1c(ccc3ccccc13)NC2c1cc([N+](=O)[O-])cc([N+](=O)[O-])c1O (centres undefined) | 9.53 µM (active) | inactive | inactive | 26.9 µM (active) | inactive | inactive | – | – | – | –
O=C1C=C(N2CCOCC2)c2ccccc2C1=O | 39.8 µM (active) | inactive | – | inactive | – | – | -3.17% [at 17.1 µM, percent relative to cAMP agonist control] | -11.6% [at 30.8 µM] | 26.3% [at 30.8 µM] | –
CC(=O)NC(CCS(C)(=O)=O)C(=O)Nc1cccc(C)c1C (centres undefined) | inactive | inactive | inactive | inactive | inactive | inactive | – | – | – | –
Cc1ccc(/C=C/C(=O)Nc2ccc(S(=O)(=O)Nc3cc(C)nc(C)n3)cc2)cc1 | inactive | inactive | inactive | inactive | inactive | inactive | – | – | – | –
O=c1c2ccccc2nc(/C=C/c2cccnc2)n1CCc1ccccc1 | 23.9 µM (active) | inactive | inactive | inactive | inactive | inactive | – | – | – | –
O=C(CCCCCl)Nc1c2c(nc3ccccc13)CCC2 | inactive | inactive | – | inactive | – | – | 1.22% [at 17.1 µM, percent relative to cAMP agonist control] | -8.13% [at 30.8 µM] | -2.96% [at 30.8 µM] | –

SMILES | Potency [1] | Potency [2] | Potency [3] | Potency [4] | Potency [5] | Potency [6] | activation [3] | activity change, negative = inhibition [5] | activation [6] | outcome [4]
COCCNC(=O)c1ccc2c(c1)N(Cc1ccc(C(F)(F)F)cc1)C(=O)c1ccccc1S2 | inactive | inactive | inactive | inactive | inactive | inactive | – | – | – | –
O=C(COc1ccc(F)cc1)Nc1nccs1 | inactive | inactive | inactive | inactive | inactive | inactive | – | – | – | –
Cc1ccccc1C(=O)/C(C#N)=N/Nc1c(C)n(C)n(-c2ccccc2)c1=O | 42.6 µM (active) | inactive | inactive | 67.5 µM (active) | 79.4 µM (active) | inactive | – | – | – | –
COC(=O)CC1(C(=O)OC)Oc2ccc(Br)cc2C(=O)N1c1cc(Cl)cc(Cl)c1 (centres undefined) | inactive | inactive | – | 2.13 µM (active) | – | 0.0282 µM (active) | 5.41% [at 17.1 µM, percent relative to cAMP agonist control] | -4.58% [at 30.8 µM] | – | –
COc1ccc(C(=O)c2ccccc2)c2c(O)ccc(C(=O)c3ccccc3)c12 | inactive | inactive | inactive | inactive | inactive | inactive | – | – | – | –
Oc1ccc(NCc2cccs2)cc1 | inactive | inactive | – | inactive | – | – | 14.6% [at 17.1 µM, percent relative to cAMP agonist control] | 0.945% [at 30.8 µM] | 21.5% [at 30.8 µM] | –
COc1ccc(N2CCN(C(=O)c3cc(C)on3)CC2)cc1 | inactive | inactive | inactive | inactive | inactive | inactive | – | – | – | –
COc1ccc(NC(=O)Cn2cnc3sc(C)c(S(=O)(=O)N4CCOCC4)c3c2=O)c(OC)c1 | inactive | inactive | – | inactive | – | – | -0.644% [at 17.1 µM, percent relative to cAMP agonist control] | -23.9% [at 30.8 µM] | 3.18% [at 30.8 µM] | –
COc1ccc(CNC(=O)c2cc(=O)c3cc(C)ccc3o2)cc1 | inactive | inactive | inactive | inactive | inactive | inactive | – | – | – | –
Cc1ccc2nc(-c3ccc(NC(=O)c4ccco4)cc3)[nH]c2c1 | inactive | inactive | – | inactive | – | – | 7.16% [at 17.1 µM, percent relative to cAMP agonist control] | -13% [at 30.8 µM] | 29.2% [at 30.8 µM] | –
O=C1NN(c2ccccc2)C(=O)/C1=C/c1ccc(Sc2cccc3ccccc23)o1 | 17.8 µM (active) | inactive | – | inactive | – | – | 3.36% [at 17.1 µM, percent relative to cAMP agonist control] | -8.41% [at 30.8 µM] | 23.8% [at 30.8 µM] | –
C=CCc1c(C)c(C#N)c2nc3ccccc3n2c1N1CCCCC1 | inactive | inactive | inactive | inactive | inactive | inactive | – | – | – | –
O=C(O)CN1C(=O)/C(=C\c2cccc(OCc3ccc(Cl)cc3)c2)SC1=S | 75.7 µM (active) | inactive | inactive | inactive | inactive | inactive | – | – | – | –
Cc1ccc(S(=O)(=O)N2[C@@H](c3ccc(Cl)cc3)C(C(=O)O)=CC[C@H]2c2ccc(Cl)c(Cl)c2)cc1 | 75.7 µM (active) | inactive | inactive | 47.8 µM (active) | inactive | inactive | – | – | – | –
CCCCCN(C(=O)CCC(=O)OCc1ccc(C(C)C)cc1)c1c(N)n(CCCC)c(=O)[nH]c1=O | inactive | inactive | inactive | inactive | inactive | inactive | – | – | – | –
Cc1ccc(OCC(=O)Nc2ccccc2N2CCCC2)c(C)c1 | inactive | inactive | inactive | inactive | inactive | inactive | – | – | – | –
COc1ccc(/C=C\c2onc(C)c2S(=O)(=O)N2CCC(C(=O)NCCC(C)C)CC2)cc1 | inactive | inactive | – | inactive | – | – | 8.7% [at 17.1 µM, percent relative to cAMP agonist control] | -14.8% [at 30.8 µM] | 19.1% [at 30.8 µM] | –
COc1ccccc1C(=O)NC(CCSC)C(=O)NCc1ccccn1 (centres undefined) | inactive | inactive | – | inactive | – | – | -0.555% [at 17.1 µM, percent relative to cAMP agonist control] | -16.2% [at 30.8 µM] | -9.2% [at 30.8 µM] | –
CC1(C(=O)NS(=O)(=O)c2cccc(F)c2)CCN1C(=O)C1(c2ccc(Cl)cc2)CCC1 (centres undefined) | 19 µM (active) | inactive | inactive | inactive | inactive | inactive | – | – | – | –
C/C(=N\NC(=O)C1CC1)c1cccs1 | inactive | inactive | inactive | inactive | inactive | inactive | – | – | – | –
O=C(N/N=C/C=C\c1ccco1)c1ccccn1 | 6.01 µM (active) | inactive | inactive | inactive | inactive | inactive | – | – | – | –
CC(C)OC(=O)NC(c1ccccc1)C(Cl)(Cl)Cl (centres undefined) | inactive | inactive | – | inactive | – | – | 4.21% [at 17.1 µM, percent relative to cAMP agonist control] | -2.25% [at 30.8 µM] | 7.19% [at 30.8 µM] | –

Reference: PubChem BioAssay (NCATS)
